From PubChem BioAssay
Results with a measured potency or affinity are listed apart. Calls of active or inactive are those of the source.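 How the source made its calls, unless noted: active means a dose-response fit showing signal loss, with half-maximal concentration no higher than twice the top tested dose; inconclusive means flat fit between 30% and 70% signal loss, or poor fit; inactive means the rest.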

Legend:
[1] = C. neoformans lysis by adenylate kinase leakage – AK release luminescence, cherry-picks, dose response (AID 687000;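 active means fitted dose curve reaches 40% lysis signal rise at or below the highest valid concentration tested for that sample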;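 further: luminescent detection of adenylate kinase leaking from lysed yeast; 0% = median neutral control signal and 100% = double that signal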)
[2] = viability loss in HepG2 hepatoma cells – cell-based, cherry-picks, set 2, cytotoxicity control, dose response (AID 687002)
[3] = viability loss in HeLa cells – cell-based, ATP luminescence, cherry-pick samples, cytotoxicity control, dose response (AID 687004;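 active means a fitted half-maximal concentration no higher than twice the top valid tested dose, with signal falling as cells die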;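 further: 0% = neutral control median and -100% = staurosporine 10 µM control median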)

Measured: activity change, negative = cytotoxicity

CCC(=O)N1[C@H](CN(C)C(C)=O)[C@@H](c2ccc(C3=CCCCC3)cc2)[C@@H]1CO
inactive: all assays above

COC(=O)C1=C(C)N(C)C(=S)N(C)C1c1ccc(OC)cc1 (centres undefined)
inactive: all assays above

Cc1noc(C)c1NC(=O)N(C)C[C@@H]1Oc2ccc(NC(=O)NC(C)C)cc2CC(=O)N([C@@H](C)CO)C[C@@H]1C
inactive: all assays above

CC(NC(=O)COc1ccccc1Cl)c1ccccc1 (centres undefined)
inactive: all assays above

O=C(CSc1ncnc2c1cnn2-c1ccc(F)cc1)NCc1ccc2c(c1)OCO2
inactive: all assays above

Cc1ccc(NC(=O)C(=O)NCCCN2CCCC2=O)c(C)c1
inactive: all assays above

O=C(c1ccco1)N1N=C(c2cccs2)CC1c1ccc(F)cc1 (centres undefined)
inactive: all assays above

CC=Cc1ccc2n(c1=O)C[C@@H]1[C@@H](CO)[C@H](C(=O)NCc3ccc4c(c3)OCO4)[C@H]2N1C(=O)C1CC1 (mixture of isomers)
inactive: all assays above

COCCNC(=O)C[C@H]1C=C[C@H](NS(=O)(=O)c2ccc(C)cc2)[C@@H](CO)O1
inactive: all assays above

COc1cccc(CNC(=O)COc2ccc(C(=O)c3ccccc3)cc2)c1
inactive: all assays above

S=C(NCCc1cccc(Cl)c1)NC1CCCCC1
inactive: all assays above

C[C@H](CO)N1C[C@H](C)[C@H](CN(C)Cc2ccc(Cl)c(Cl)c2)Oc2c(NC(=O)Nc3ccccc3)cccc2C1=O
inactive: all assays above

Cc1ccc(OCC(=O)NC(C)c2ccccc2)cc1C (centres undefined)
inactive: all assays above

C/C=C/c1ccc([C@@H]2[C@@H](C#N)N(S(=O)(=O)c3cccc(F)c3)[C@@H]2CO)cc1
inactive: all assays above

COc1ccc(CN(C)C[C@@H]2OCCCC[C@@H](C)Oc3ccc(NC(=O)c4ccccc4)cc3C(=O)N([C@H](C)CO)C[C@@H]2C)cc1
inactive: all assays above

CN1C[C@@H]2C(c3ccc(C(F)(F)F)cc3)C3(c4ccccc4)CC2(C3)[C@H]1c1ccccc1 (some centres undefined)
inactive: all assays above

CCC(C)N(C(=O)CSc1ncnc2c1cnn2-c1ccccc1)C1CCS(=O)(=O)C1 (centres undefined)
inactive: all assays above

O=C1CCC(C(=O)Nc2cccc3ccccc23)N1 (centres undefined)
inactive: all assays above

CCC(=O)Nc1ccc2c(c1)C(=O)N(C)C[C@H](OC)[C@@H](C)CN[C@H](C)CO2
inactive: all assays above

Cc1ccc(S(=O)(=O)N2CC[C@@H]3[C@H]2c2cc(-c4ccccc4F)ccc2N[C@@H]3CO)cc1
inactive: all assays above

CCNC(=O)CN(c1ccccc1)S(=O)(=O)c1ccc(Cl)cc1
inactive: all assays above

N#Cc1ccc(C23CC4(C2)[C@H](CN(Cc2ccc(C(F)(F)F)cc2)[C@@H]4c2ccccc2)C3c2ccccc2)cc1 (some centres undefined)
inactive: all assays above

CCc1ccc(NC(=O)[C@H](C)NC(=O)C2CCN(C(=O)[C@@H](N)CC(C)C)CC2)cc1
inactive: all assays above

O=C(C[C@@H]1C=C[C@@H](NC(=O)Nc2cc(F)ccc2F)[C@H](CO)O1)NCCCN1CCOCC1
inactive: all assays above

COC(=O)C1=C(C)N(Cc2ccc(Cl)cc2)C(=S)NC1c1cccc(OC)c1 (centres undefined)
inactive: all assays above

Cc1noc(C)c1NC(=O)N(C)C[C@H]1OCCCC[C@@H](C)Oc2ccc(NC(=O)NC(C)C)cc2C(=O)N([C@H](C)CO)C[C@H]1C
inactive: all assays above

O=C(COc1ccc2c(c1)CCC2)NCc1ccc(Cl)cc1
inactive: all assays above

Cc1ccc(S(=O)(=O)N(C)C[C@H]2Oc3c(cccc3N(C)C)C(=O)N([C@@H](C)CO)C[C@H]2C)cc1
inactive: all assays above

Cc1ccc(C(=O)NC(=S)Nc2cccc(NC(=O)c3ccccc3)c2)cc1[N+](=O)[O-]
inactive: all assays above

CCc1ccc(NC(=O)[C@H](C)NC(=O)C2CCN(C(=O)[C@@H](N)C(C)C)CC2)cc1
inactive: all assays above

COc1ccc(NC(=O)CSc2ncnc3c2cnn3Cc2ccccc2)cc1
inactive: all assays above

Cc1cc(C)c(NC(=O)CN2CCCCCC2)c(C)c1
inactive: all assays above

COc1ccc(CN(C)C[C@@H]2Oc3ccc(NS(C)(=O)=O)cc3CC(=O)N([C@H](C)CO)C[C@H]2C)cc1
inactive: all assays above

Cc1ccc(NC(=S)NCc2ccc(Cl)cc2)c(OC(F)F)c1
inactive: all assays above

O=C(CSc1ncnc2c1cnn2-c1ccc(F)cc1)NCC1CCCO1 (centres undefined)
inactive: all assays above

O=C(NC[C@@H]1[C@@H](c2ccccc2)[C@H](CO)N1C(=O)C1CCC1)NC1CCCC1
inactive: all assays above

COC(=O)C1=C(C)N(Cc2ccc(F)cc2)C(=S)NC1c1cccc(OC)c1 (centres undefined)
inactive: all assays above

Cc1cc(C)cc(OCC(=O)NC(C)c2ccccc2)c1 (centres undefined)
inactive: all assays above

C[C@@H]1CN([C@H](C)CO)C(=O)CCCn2nncc2CO[C@H]1CN(C)Cc1cccc(C(F)(F)F)c1
inactive: all assays above

Cc1ccc(N2C(=O)CC(N3CCN(c4ccc(F)cc4)CC3)C2=O)c(C)c1 (centres undefined)
inactive: all assays above

O=C(NC(=S)Nc1ccccc1N1CCOCC1)c1ccccc1F
inactive: all assays above

COc1ccc(N(C)C(=O)c2cn(CC(C)C)c(=O)c3cc(OC)c(OC)cc23)c(OC)c1
inactive: all assays above

O=C(NC(=S)NCC1COc2ccccc2O1)c1ccccc1 (centres undefined)
inactive: all assays above

O=C(Nc1ccc2ncccc2c1)c1ccccc1
inactive: all assays above

COc1ccc(NC(=S)NCc2ccccc2Cl)c(OC)c1
inactive: all assays above

C[C@@H]1CN([C@H](C)CO)C(=O)c2cc(NS(=O)(=O)c3cn(C)cn3)ccc2O[C@@H](C)CCCCO[C@H]1CN(C)C
inactive: all assays above

CC(C)NC(=O)N(C)C[C@H]1Oc2c(NS(=O)(=O)c3ccc(Cl)cc3)cccc2C(=O)N([C@@H](C)CO)C[C@@H]1C
inactive: all assays above

O=C(c1c(Cl)cccc1Cl)N1CCN(c2ccccn2)CC1
inactive: all assays above

O=C(c1ccco1)N1N=C(c2cccs2)CC1c1ccco1 (centres undefined)
inactive: all assays above

CCNC(=O)CN(c1ccc(C)cc1)S(=O)(=O)c1ccc(SC)cc1
inactive: all assays above

CNC(=O)CN(c1ccccc1)S(=O)(=O)c1ccc(F)cc1
inactive: all assays above

CCc1ccccc1NC(=O)C1NC(=O)CC1c1ccccc1 (centres undefined)
inactive: all assays above

CC(=O)NC12CC3CC(C1)CC(C(=O)NCC(=O)Nc1c(C)cc(C)cc1C)(C3)C2
inactive: all assays above

C[C@@H]1CN([C@H](C)CO)C(=O)Cc2cc(NC(=O)CCCCCC(=O)Nc3ccccc3N)ccc2O[C@H]1CN(C)C(=O)Nc1ccccc1
inactive: all assays above

N#C[C@H]1[C@@H](c2ccccc2)[C@@H](CO)N1C(=O)Cc1ccccc1
inactive: all assays above

CN1c2ccc(-c3ccc(F)cc3)cc2[C@H]2[C@H](CCN2S(=O)(=O)c2cccc(F)c2)[C@H]1CO
inactive: [1] | [2] | [3] 7.29% [at 6 µM]

C[C@@H]1CN([C@@H](C)CO)C(=O)c2cc(-c3cncnc3)cnc2O[C@H]1CN(C)C(=O)CN1CCOCC1
inactive: all assays above

CNC[C@H]1Oc2ncc(C#CCC(C)C)cc2C(=O)N([C@H](C)CO)C[C@H]1C
inactive: all assays above

COCC#Cc1ccc2c(c1)O[C@H](CN(C)S(=O)(=O)c1ccc(OC)cc1)[C@H](C)CN([C@H](C)CO)S2(=O)=O
inactive: all assays above

Cc1cccc(C)c1NC(=O)C1(C)CCC(=O)N1CCCn1ccnc1 (centres undefined)
inactive: all assays above

C[C@@H]1CN([C@@H](C)CO)C(=O)c2cc(NC(=O)C3CC3)ccc2O[C@H]1CN(C)Cc1ccc2c(c1)OCO2
inactive: all assays above

O=C(c1cccnc1)N1C[C@H]2[C@@H](c3ccccc31)[C@@H](CO)N2C(=O)Nc1ccc(F)cc1
inactive: all assays above

COc1ccc(NC(=O)c2cn(C)c(=O)c3cc(OC)c(OC)cc23)c(OC)c1
inactive: all assays above
